Test results taken from PubChem BioAssay (NCATS).
Records with an inconclusive call do not appear. The source made the active and inactive calls. Calls follow the shape of the dose curve; as a rule, active = well fitted curve in the direction sought with a large enough effect; inconclusive = small, poorly fitted or top-dose-only effect, or another doubt; inactive = no such curve, though single readings can be large; an effect the other way counts as inactive or inconclusive.

What was measured:
[1] = qHTS of pediatric cancer cell lines to identify multiple opportunities for drug repurposing: Primary screen for NB-EBc1 cells (AID 1347095)
How it was run: (§1)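 Cells seeded at 500-1,000 cells/well in growth media, rested 5 hours at 37 degrees C, 5% CO2, then dosed; MIPE compounds at 11-point (from 0.78 nM) and NPC at 8-point (from 0.59 nM) final concentrations. Viability by CellTiter-Glo luminescence after 48 hours.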

[2] = qHTS of pediatric cancer cell lines to identify multiple opportunities for drug repurposing: Primary screen for U-2 OS cells (AID 1347096); also: nearly all actives have a fitted effect of over 50% in size
How it was run: (§2)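 Cells (500-1,000/well) rested 5 h, then received compounds for 48 h; metabolically active cells were measured by CellTiter-Glo luminescence. Final concentrations spanned up to 46 µM (MIPE, 11-point) or 0.59 nM-46 µM (NPC, 8-point) in primary screens, 11-point in follow-ups.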

[3] = qHTS of pediatric cancer cell lines to identify multiple opportunities for drug repurposing: Primary screen for Saos-2 cells (AID 1347097); also: nearly all actives have a fitted effect of over 40% in size
How it was run: as §1

[4] = qHTS of pediatric cancer cell lines to identify multiple opportunities for drug repurposing: Primary screen for SK-N-SH cells (AID 1347098); also: nearly all actives have a fitted effect of over 65% in size
How it was run: as §2

[5] = qHTS of pediatric cancer cell lines to identify multiple opportunities for drug repurposing: Primary screen for LAN-5 cells (AID 1347100)
How it was run: as §2

[6] = qHTS of pediatric cancer cell lines to identify multiple opportunities for drug repurposing: Primary screen for Rh18 cells (AID 1347102); also: nearly all actives have a fitted effect of over 65% in size
How it was run: as §2

[7] = qHTS of pediatric cancer cell lines to identify multiple opportunities for drug repurposing: Primary screen for OHS-50 cells (AID 1347103); also: nearly all actives have a fitted effect of over 40% in size
How it was run: as §2

[8] = qHTS of pediatric cancer cell lines to identify multiple opportunities for drug repurposing: Primary screen for RD cells (AID 1347104); also: nearly all actives have a fitted effect of over 55% in size
How it was run: as §1

[9] = qHTS of pediatric cancer cell lines to identify multiple opportunities for drug repurposing: Primary screen for BT-12 cells (AID 1347101); also: nearly all actives have a fitted effect of over 25% in size
How it was run: as §2

[10] = qHTS of pediatric cancer cell lines to identify multiple opportunities for drug repurposing: Primary screen for NB1643 cells (AID 1347099); also: nearly all actives have a fitted effect of over 50% in size
How it was run: as §1
Potency is read from the fitted curve at half-maximal effect.

Row | Compound | Potency [1] | Potency [2] | Potency [3] | Potency [4] | Potency [5] | Potency [6] | Potency [7] | Potency [8] | Potency [9] | Potency [10]
1 | Cc1cc(Nc2cc(CN3CCOCC3)c3nc(C)c(Cc4ccc(Cl)cc4F)n3n2)n[nH]1 | 4.18 µM (active) | inactive | 5.9 µM (active) | 6.81 µM (active) | 0.469 µM (active) | 13.2 µM (active) | 27.3 µM (active) | 20.9 µM (active) | – | –
2 | COc1ccc(C(=O)CC2(O)C(=O)Nc3c(Cl)ccc(Cl)c32)cc1 (stereo not drawn) | 0.418 µM (active) | inactive | 2.09 µM (active) | – | 1.32 µM (active) | – | 4.32 µM (active) | 5.9 µM (active) | 3.43 µM (active) | –
3 | CC(=O)OCC(=O)[C@@]1(O)[C@H](C)C[C@H]2[C@@H]3C=C(C)C4=Cc5c(cnn5-c5ccccc5)C[C@]4(C)[C@@H]3[C@@H](O)C[C@@]21C | 3.72 µM (active) | 18.7 µM (active) | 18.7 µM (active) | inactive | – | 13.2 µM (active) | 19.3 µM (active) | 16.6 µM (active) | 21.7 µM (active) | 13.2 µM (active)
4 | N#Cc1c(O)c2c(-c3ccc(-c4ccccc4O)cc3)csc2[nH]c1=O | inactive | inactive | inactive | – | inactive | inactive | inactive | inactive | inactive | –
5 | Cn1cc(-c2[nH]c3cc(NC(=O)[C@H](N)C4CCCCC4)cc4c3c2C=NNC4=O)cn1 | 0.59 µM (active) | 11.8 µM (active) | 4.69 µM (active) | 19.2 µM (active) | 1.48 µM (active) | – | 1.22 µM (active) | 14.8 µM (active) | inactive | –
6 | CC(O)C1C(=O)N2C(C(=O)O)=C(SC3CNC(C(=O)N(C)C)C3)C(C)C12 (stereo not drawn) | inactive | inactive | inactive | inactive | inactive | inactive | inactive | inactive | inactive | –
7 | CC(C)c1ccccc1Cc1cc(C(=O)Nc2ccc(S(=O)(=O)c3ccccc3C(C)(C)C)cc2)c(O)c(O)c1O | 2.35 µM (active) | inactive | 26.4 µM (active) | – | 23.5 µM (active) | 18.7 µM (active) | 24.3 µM (active) | – | 21.7 µM (active) | –
8 | Nc1ccc(S(=O)(=O)Nc2ncccn2)cc1 | inactive | inactive | inactive | – | inactive | inactive | inactive | inactive | inactive | inactive
9 | COc1c(N2C[C@@H]3CCCN[C@H]3C2)c(F)cc2c(=O)c(C(=O)O)cn(C3CC3)c12 | inactive | inactive | – | inactive | inactive | inactive | inactive | inactive | inactive | inactive
10 | Nc1nc(Nc2ccc(S(N)(=O)=O)cc2)nn1C(=O)c1c(F)cccc1F | 5.26 µM (active) | inactive | 13.2 µM (active) | 8.57 µM (active) | – | inactive | 9.68 µM (active) | 11.8 µM (active) | 13.7 µM (active) | –
11 | COc1c(OCCCN2CCOCC2)ccc2c3n(c(=NC(=O)c4cnc(N)nc4)nc12)CCN3 | 0.102 µM (active) | inactive | 0.0512 µM (active) | – | 0.407 µM (active) | 0.0812 µM (active) | 0.0211 µM (active) | 0.0724 µM (active) | – | –
12 | NC(=O)c1c(OCc2c(F)cc(Br)cc2F)nsc1NC(=O)NCCCCN1CCCC1 | 2.64 µM (active) | inactive | inactive | – | – | – | 24.3 µM (active) | 18.7 µM (active) | 27.3 µM (active) | inactive
13 | O=C(C=Cc1c(C(=O)O)[nH]c2cc(Cl)cc(Cl)c12)Nc1ccccc1 | inactive | inactive | – | inactive | inactive | inactive | inactive | inactive | inactive | inactive
14 | CC1(C)O[C@@H]2C[C@@H]3[C@H]4C[C@@H](F)C5=CC(=O)C=C[C@]5(C)[C@@]4(F)[C@@H](O)C[C@]3(C)[C@]2(C(=O)CO)O1 | inactive | inactive | inactive | inactive | inactive | inactive | inactive | – | inactive | –
15 | Cc1cn(-c2cc(NC(=O)c3ccc(C)c(Nc4nccc(-c5cccnc5)n4)c3)cc(C(F)(F)F)c2)cn1 | 23.5 µM (active) | inactive | – | inactive | inactive | inactive | inactive | – | inactive | inactive
16 | Nc1ccn([C@@H]2O[C@H](CO)[C@H](O)C2(F)F)c(=O)n1 | 0.935 µM (active) | inactive | 3.72 µM (active) | – | 0.0935 µM (active) | inactive | – | – | – | 0.469 µM (active)
17 | CCCCCN(CCC12CC3CC(CC(C3)C1)C2)C(=O)NCCCc1ccncc1 | 20.9 µM (active) | inactive | 18.7 µM (active) | inactive | 16.6 µM (active) | – | 19.3 µM (active) | – | – | –

Row | Compound | Potency [1] | Potency [2] | Potency [3] | Potency [4] | Potency [5] | Potency [6] | Potency [7] | Potency [8] | Potency [9] | Potency [10]
18 | CN1CC[C@@H](c2c(O)cc(O)c3c(=O)cc(-c4ccccc4Cl)oc23)[C@@H](O)C1 | 0.0743 µM (active) | 0.296 µM (active) | 0.148 µM (active) | 0.0764 µM (active) | – | – | 0.122 µM (active) | 0.235 µM (active) | 0.122 µM (active) | –
19 | O=C(Cc1ccc(-c2ccc(OCCN3CCOCC3)cc2)cn1)NCc1ccccc1 | 0.0148 µM (active) | – | 0.0148 µM (active) | 6.81 µM (active) | 0.0093 µM (active) | 13.2 µM (active) | 0.0306 µM (active) | 0.0526 µM (active) | 0.0385 µM (active) | 0.0833 µM (active)
20 | CNc1nccc(-c2cccnc2Oc2cc(C(=O)Nc3cccc(C(F)(F)F)c3)ccc2C)n1 | 3.32 µM (active) | – | 16.6 µM (active) | 9.61 µM (active) | 16.6 µM (active) | 18.7 µM (active) | 15.3 µM (active) | 8.33 µM (active) | 19.3 µM (active) | 11.8 µM (active)
21 | C[C@@H](Oc1cc(-c2cnn(C3CCNCC3)c2)cnc1N)c1c(Cl)ccc(F)c1Cl | 9.35 µM (active) | – | 9.35 µM (active) | 19.2 µM (active) | 1.05 µM (active) | 16.6 µM (active) | 2.43 µM (active) | 16.6 µM (active) | 24.3 µM (active) | 3.72 µM (active)
22 | O=C(O)c1ccc2cc(-c3ccc(O)c(C45CC6CC(CC(C6)C4)C5)c3)ccc2c1 | 0.209 µM (active) | inactive | – | 24.1 µM (active) | 0.59 µM (active) | – | 0.243 µM (active) | 5.26 µM (active) | – | 0.372 µM (active)
23 | CC=CC1=C(C(=O)O)N2C(=O)[C@H](NC(=O)[C@H](N)c3ccc(O)cc3)[C@@H]2SC1 | inactive | inactive | – | 19.2 µM (active) | – | inactive | – | inactive | – | 20.9 µM (active)
24 | CC=C1NC(=O)[C@H]2CSSCCC=C[C@H](CC(=O)N[C@H](C(C)C)C(=O)N2)OC(=O)[C@H](C(C)C)NC1=O | 0.0296 µM (active) | 0.0296 µM (active) | – | 0.121 µM (active) | 0.0093 µM (active) | 0.0053 µM (active) | 0.0193 µM (active) | 0.0148 µM (active) | 0.0122 µM (active) | 0.0093 µM (active)
25 | COc1cccc(Nc2c(C(N)=O)cnc3c(C)cc(S(=O)(=O)c4cccc(C(=O)N(C)C)c4)cc23)c1 | inactive | inactive | – | – | – | inactive | 10.6 µM (active) | inactive | – | –
26 | CN1CCC(CNc2ccc3ncc(-c4cccc(OC(F)(F)F)c4)n3n2)CC1 | 18.7 µM (active) | – | 18.7 µM (active) | 7.64 µM (active) | 14.8 µM (active) | 18.7 µM (active) | 4.85 µM (active) | 18.7 µM (active) | 27.3 µM (active) | 18.7 µM (active)
27 | Nc1ncnc2c1c(-c1cnc3[nH]ccc3c1)nn2C1CCCC1 | 0.469 µM (active) | 2.35 µM (active) | – | 2.15 µM (active) | 1.05 µM (active) | 0.526 µM (active) | 0.0685 µM (active) | 1.87 µM (active) | 1.37 µM (active) | 5.9 µM (active)
28 | CNC(=O)c1ccccc1Nc1nc(Nc2ccc(N3CCOCC3)cc2OC)ncc1Cl | 0.662 µM (active) | 18.7 µM (active) | – | 6.07 µM (active) | 0.264 µM (active) | 5.9 µM (active) | 0.306 µM (active) | 0.469 µM (active) | – | 0.332 µM (active)
29 | COc1cc2c(Oc3ccc4[nH]c(C)cc4c3F)ncnc2cc1OCCCN1CCCC1 | 4.18 µM (active) | inactive | – | 7.64 µM (active) | 20.9 µM (active) | 18.7 µM (active) | 30.6 µM (active) | 26.4 µM (active) | 24.3 µM (active) | –
30 | Cc1ccc(CN2CCNCC2)cc1NC(=O)CNc1ccc(F)c(F)c1 | inactive | inactive | – | 19.2 µM (active) | inactive | – | – | inactive | inactive | inactive
31 | Cc1nc2ccc(CN(C)c3ccc(C(=O)N[C@@H](CCC(=O)O)C(=O)O)s3)cc2c(=O)[nH]1 | 0.0422 µM (active) | inactive | – | – | – | inactive | – | inactive | – | inactive
32 | COc1cc2c(cc1-c1c(C)noc1C)ncc1[nH]c(=O)n([C@H](C)c3ccccn3)c12 | 16.6 µM (active) | 18.7 µM (active) | – | 21.5 µM (active) | 5.9 µM (active) | 5.9 µM (active) | 0.485 µM (active) | 4.69 µM (active) | 19.3 µM (active) | 11.8 µM (active)
33 | O=C(O)CO.[NH2-].[NH2-].[Pt+2] | inactive | inactive | – | inactive | inactive | inactive | inactive | inactive | inactive | inactive
